# According to PMC7819943, “Rice protein-binding microarrays: a tool to detect cis-acting elements near promoter regions in rice”:
# Whole data set: some 68,000 sequences, median “fluorescence intensity (a.u.)” near 9,100, cut for the highest 2% near 16,000. This excerpt belongs to a sample that is enriched for the highest values.
# Target: OsWRKY34 (Oryza sativa, UniProt Q0JBA9 1-250)
# Test: protein-binding microarray (RPBM); PBS, 2% BSA, 51.3 ng/ul salmon testes DNA, 50 uM zinc acetate, 200 nM TF, 25 C, 1 h; high values mean tight binding
# Settings: protein: recombinant; tags: N-terminal polyhistidine and DsRed monomer fusion (pET32a); label: CyDye5-dUTP incorporated in the synthesized complementary strand; 3' TTTTT single-stranded linker to array surface; dsDNA, one strand shown
# In short: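 Binding signal is reported as fluorescence intensity per feature (arbitrary units) from an Axon 4000B scanner. Incubation used 200 nM of each Ni–NTA-purified, N-terminally polyhistidine- and DsRed-fused transcription factor from E. coli BL21-CodonPlus on a double-stranded custom Agilent array for 1 h at 25 °C, with 50 µM zinc acetate in the buffer, followed by washing.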
# Chain of OsWRKY34 (Q0JBA9 entry or part of it): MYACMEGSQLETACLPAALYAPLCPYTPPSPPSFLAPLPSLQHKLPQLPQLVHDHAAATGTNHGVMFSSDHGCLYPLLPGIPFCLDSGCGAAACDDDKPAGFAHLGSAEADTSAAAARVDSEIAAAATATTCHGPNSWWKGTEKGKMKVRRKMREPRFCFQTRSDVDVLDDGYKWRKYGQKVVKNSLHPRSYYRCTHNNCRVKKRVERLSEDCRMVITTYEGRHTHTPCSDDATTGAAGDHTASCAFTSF
row,Sequence,binding signal
1,CCGGAGAGGCGGTGGTGTTTGGATCGGGAGGGGAGAGATGCGGAGTCACCTAGTGCAG,11500 fluorescence intensity (a.u.)
2,ACACTTTGACTCTTTGATTTAGTAAGCTCGAGTTTATTTTCGGAGTCACCTAGTGCAG,9030 fluorescence intensity (a.u.)
3,CTGAACTCTCTCTCGCTCTCCGGCTCTCTGTATTCCTTCACGGAGTCACCTAGTGCAG,19800 fluorescence intensity (a.u.)
4,GAAGGGTGGGAGGGGAAGGGGAGGACGAGCGGGCGGACGGCGGAGTCACCTAGTGCAG,11500 fluorescence intensity (a.u.)
5,CCACACTCCTCGCTCGCCTGCCTCTCTGTTCTTAATTAGCCGGAGTCACCTAGTGCAG,8750 fluorescence intensity (a.u.)
6,TTTATCGCTTTGACTGTTCTACATCTTGCCTCGCCGTGCACGGAGTCACCTAGTGCAG,9040 fluorescence intensity (a.u.)
7,GTTTGTAACGTATTTTAGCTCGCTTTATAACGGGGCAGTTCGGAGTCACCTAGTGCAG,8160 fluorescence intensity (a.u.)
8,ACCAACCAACCACTGCTCTCGCCGCGCCGTCCTCTTCATCCGGAGTCACCTAGTGCAG,18200 fluorescence intensity (a.u.)
9,TTGACGCCGTTGACTTTTTAAAAAATATTTGACCGTTCTTCGGAGTCACCTAGTGCAG,37100 fluorescence intensity (a.u.)
10,TCTCCTCACCGGCCCCTCTTCCCCTTCGATTCTGGCGGCTCGGAGTCACCTAGTGCAG,8880 fluorescence intensity (a.u.)
11,TGTTTGACACCGTTGACTTTTTAGTCGTGTTTGACCATTCCGGAGTCACCTAGTGCAG,24400 fluorescence intensity (a.u.)
12,GGTTGGCAGCGGCGGCGGAGGTGGGGAGAGGCGGGTGGTTCGGAGTCACCTAGTGCAG,13600 fluorescence intensity (a.u.)
13,TCTCTTATACTGATTTTTGGGTCCAATCCCTTACCGTTGACGGAGTCACCTAGTGCAG,8150 fluorescence intensity (a.u.)
14,CTTGCTCGTTGTAACTGTTTAATCTATTATGTTTTTTTTTCGGAGTCACCTAGTGCAG,11000 fluorescence intensity (a.u.)
15,TTTTGCAAAGCATTCCTCGCGCTTTCAGCTAATTACGCATCGGAGTCACCTAGTGCAG,8500 fluorescence intensity (a.u.)
16,GGGCGAGGAGCAGCGGCGGGCGGGCGGATGAGGGGCGGCGCGGAGTCACCTAGTGCAG,11400 fluorescence intensity (a.u.)
17,AGTAGAGTATTTTTTTTTCTTTTTTGATTGATGGTGATAACGGAGTCACCTAGTGCAG,8320 fluorescence intensity (a.u.)
18,CTTGGTGGTTCTTTTCTTCTTCTAGATTTATCCCCATTTTCGGAGTCACCTAGTGCAG,16700 fluorescence intensity (a.u.)
19,GGAGGAGGAGGAGGGAGAGGGTGGTGTAGTGGGAGCGGCCCGGAGTCACCTAGTGCAG,8170 fluorescence intensity (a.u.)
20,TGCTAAACCTGTGGTGTTAAATCTGGCTGGTTGCCTGTCTCGGAGTCACCTAGTGCAG,9280 fluorescence intensity (a.u.)
21,TATATACTTTCATGGGTCTATATTTATATGTATGTATACACGGAGTCACCTAGTGCAG,8690 fluorescence intensity (a.u.)

row,Sequence,binding signal
1,GCGGTGGTGGACAGTCCCAGACTGACTTGTGGTGGGGACTCGGAGTCACCTAGTGCAG,9560 fluorescence intensity (a.u.)
2,TCCGGGCTGGGTGGGTGGGGTGGGGATGGAGCTTGCCTGGCGGAGTCACCTAGTGCAG,24100 fluorescence intensity (a.u.)
3,TACTACTCCCTCCGTTTCAAAATGTTTGACACCGTTGACTCGGAGTCACCTAGTGCAG,13100 fluorescence intensity (a.u.)
4,TATAGGCCACTTGTGCCTCGGCTCACGTTGACCTGCCTTACGGAGTCACCTAGTGCAG,8170 fluorescence intensity (a.u.)
5,TCCATTGACACCGGCACACGCACACGCACACCCGCACCGCCGGAGTCACCTAGTGCAG,8960 fluorescence intensity (a.u.)
6,TTCTCTCTCTATCTCTCATTTATATATTTAATATATTTGTCGGAGTCACCTAGTGCAG,9250 fluorescence intensity (a.u.)
7,GTCCAGATACTAAGGTGTATGGTATTATCGGAAAACCTGTCGGAGTCACCTAGTGCAG,24300 fluorescence intensity (a.u.)
8,TCTGCATGATTCCTTGGTTTCTTTTTTTACACATTTACTTCGGAGTCACCTAGTGCAG,10500 fluorescence intensity (a.u.)
9,CTGCCTCGCTGCCGCCTGCCGTCTCCCCGGGCCCATCTTTCGGAGTCACCTAGTGCAG,8210 fluorescence intensity (a.u.)
10,TTCATGGAACATTCACGTGGATCATTCTCTCTCTCTCTCTCGGAGTCACCTAGTGCAG,8100 fluorescence intensity (a.u.)
11,CTTTCTTGCAATTTTGGTCTTCTTTCCTTTTGATTTGGTTCGGAGTCACCTAGTGCAG,9200 fluorescence intensity (a.u.)
12,GGGACCCGATTTGGGCGGTATATACCTTACTTCACGTGCACGGAGTCACCTAGTGCAG,8920 fluorescence intensity (a.u.)
13,TGTTGTTATGTTTTTGTCATGATCTCACAAGCAATGTACACGGAGTCACCTAGTGCAG,11000 fluorescence intensity (a.u.)
14,TTTGGGGTTCAGCGGGCATTTGTTTTGATTGTTTCTTATTCGGAGTCACCTAGTGCAG,23400 fluorescence intensity (a.u.)
15,TGCGCTCATGGCCATCCATTTTCTTCTTCTTCTTTTTTTTCGGAGTCACCTAGTGCAG,10300 fluorescence intensity (a.u.)
16,TTCTCTTTTTCTTTTTATTTTTTCGTTCTCGTCGCCGCCGCGGAGTCACCTAGTGCAG,8330 fluorescence intensity (a.u.)
17,AAAAAATACTATCTATGTACCCCTCCGTTTCTTTTTATTTCGGAGTCACCTAGTGCAG,8890 fluorescence intensity (a.u.)
18,CTTCGATTGGTTTGTTGGTTTGACTGGAATTCGGATGGATCGGAGTCACCTAGTGCAG,10100 fluorescence intensity (a.u.)
19,TCGTTTCTTTGCCAGCTGCGCATCCATTCAGCCGGTCGTACGGAGTCACCTAGTGCAG,12700 fluorescence intensity (a.u.)
20,TAGCTGTTTGGTCTTGCTGGTGGTGGTGGGTGAGTGTTGGCGGAGTCACCTAGTGCAG,11200 fluorescence intensity (a.u.)
21,CTTTTATTTAACGGATGTTTCACCATGGTCTTTACTGTAGCGGAGTCACCTAGTGCAG,9320 fluorescence intensity (a.u.)
